USP17 inh – blocks human USP17 ubiquitin-rhodamine cleavage. inhibition, % at 50 µM. hit rate 6.5% among 47,000. AID 1645855. purified USP17, Ub-rhodamine cleavage fluorescence, 3 h. A8MUK1
USP28 inh – inhibitors of human USP28 deubiquitinase. purified USP28, Ub-rhodamine cleavage fluorescence, 30 min. hit rate 3% among 47,000. inhibition, % at 25 µM. Q96RU2
USP30 inh – blocks human USP30 ubiquitin-rhodamine cleavage; hit rate 5.3% among 47,000; AID 1645860; inhibition, % at 25 µM; purified USP30, Ub-rhodamine cleavage fluorescence; Q70CQ3
Hits are given with their value; n = inactive; x = not tested or not shown. An excerpt weighted towards active compounds, which were near 11% of everything screened. Cut-off read from the data, not from the text of the source: active = inhibition above about 30%; inactive = the rest.

SMILES	USP17 inh	USP28 inh	USP30 inh
COC(=O)c1cc2cc(NC(=O)c3cccc(Cl)c3)ccc2s1	n	n	36
O=c1oc2ccccc2cc1-c1nc(-c2ccc(Oc3ccccc3)cc2)cs1	42	36	n
Cc1ccc(S(=O)(=O)c2cnc3ccc(F)cc3c2N2CCCCCC2)cc1	n	n	n
O=C(CN1CCC2(CC1)N=C(c1ccc(Cl)cc1)C(=O)N2)Nc1cccc(Cl)c1	n	n	n
O=C1C(NS(=O)(=O)Cc2ccccc2Cl)CCN1c1ccccc1 (configuration not stated)	n	n	n
CC(=O)c1cccc(NS(=O)(=O)c2ccc(-c3cc(C)no3)s2)c1	n	n	n
C[C@H]1C(=O)N(C)[C@@H]2CCN(C(=O)C3CCCCC3)[C@@H]2C(=O)N1C	n	n	33
O=C(NCc1noc(COc2ccccc2)n1)C1CCCCC1	n	n	n
COc1ccc(/C=C/C(=O)Nc2nc3n(n2)C(c2ccccc2)CC(=O)N3)cc1OC (configuration not stated)	n	n	n
N#Cc1cccnc1N1CCN(C(=O)Nc2cccc3ccccc23)CC1	77	n	n
COc1ccccc1Oc1nc(-c2ccccc2)cc(C)c1S(C)(=O)=O	n	37	n
Cc1nc(-c2cccc(NC(=O)C3CC(=O)N(c4ccc(C)c(C)c4)C3)c2)no1 (configuration not stated)	n	n	n
CC1CCc2c(cnc3c(C(=O)NCCC4=CCCCC4)cnn23)C1 (configuration not stated)	n	n	n
COc1ccc(Cl)cc1C(=O)Nc1cnc(N2CCOCC2)nc1	x	n	n
O=C(NC1CCCCCC1)c1cccc(S(=O)(=O)Nc2cc(C(F)(F)F)ccc2Cl)c1	33	n	31
COc1ccc(Cn2nc(-c3ccccc3)cc2-c2ccccc2O)cc1	n	n	43.4
O=C(Cn1cnc2cc3c(cc21)OCCCO3)N1CCCc2ccccc21	n	n	n
O=C(NCCCS(=O)(=O)N1CCN(c2ccc(F)cc2)CC1)c1ccc(F)cc1	n	n	n
COc1cccc(-c2ccnc3[nH]c(=O)[nH]c(=O)c23)c1	73.9	n	63.1
Cn1cc(C(=O)NCc2ccc3c(c2)OCO3)c(S(=O)(=O)N2CCCCCC2)n1	n	n	n
Cc1ccccc1OCCN1C(=O)C2CN(C(N)=O)CCN2C1=O (configuration not stated)	n	n	31.0
O=C(C1CCCCC1)N1CCn2nc(-c3ccc4ccccc4c3)cc2C1	n	n	n
CCOc1ccc2[nH]c3c(N4CC(C)CC(C)C4)ncnc3c2c1 (configuration not stated)	n	n	n
COCC(=O)N1CCCC1c1cccc(Nc2cccc(C)n2)n1 (configuration not stated)	n	x	x
Cn1c(CN2CCOCC2)nnc1SCc1ccc(Cl)cc1	n	n	32
SMILES	USP17 inh	USP28 inh	USP30 inh
COc1ccc(NC(=O)Cn2c(=O)n(Cc3ccco3)c(=O)c3ccc(C(=O)NC4CCCC4)cc32)cc1	n	n	n
CC(C)NC(=O)N1C[C@H]2N(c3ncccn3)CCC[C@@]2(C(=O)NCC2CC2)C1	n	n	n
CCc1noc(C)c1C(=O)N1CCCCC1c1cc(C)n2nccc2n1 (configuration not stated)	n	n	n
Nc1c(-c2ccc(Cl)cc2)cnc2cc(-c3ccc(Cl)c(Cl)c3)nn12	41	n	60
Cc1ccc(S(=O)(=O)N2CC[C@@H]3CN(C(=O)c4ccccc4)[C@@H]3C2)cc1	n	n	35
COc1ccc(C(=O)Nc2cccc(S(=O)(=O)NC3=NCCCCC3)c2)cc1	n	40	n
COc1cc2c(=O)n(CCC(=O)NC3CCCC3)c(=O)n(CC(=O)Nc3cccc(Cl)c3)c2cc1OC	42.3	n	n
Cc1cccc(C)c1NC(=O)C1(NC(=O)C(C)O)CCCC1 (configuration not stated)	n	x	x
O=C(COc1ccc(Cl)cc1)Nc1ccc(S(=O)(=O)Nc2ccccc2)cc1	41	n	38
COc1ccccc1-c1nc2c3c(ncn2n1)Oc1c(c(C)nn1-c1ccccc1)C3c1cccnc1 (configuration not stated)	54	n	n
CCn1cc2c(n1)c(=O)n(Cc1ccc(C)cc1)c(=O)n2CC(=O)Nc1ccc(F)cc1	81	n	n
Cn1c(=O)c2c(-c3ccccc3)n(-c3ccc4c(c3)OCCO4)cc2n(C)c1=O	32.2	n	n
CCc1ncc(-c2nc(-c3ccccc3)cs2)c(=O)n1CC(N)=O	n	n	n
COc1ccc(-c2ccc(=O)n(Cc3ccc(F)cc3)n2)cc1OC	n	n	n
CN1CCN(C2(CNC(=O)COc3ccc([N+](=O)[O-])cc3)CCCCC2)CC1	n	n	n
O=C(CSc1nc(-c2ccccc2)c2ccccc2n1)NCc1ccc(C(=O)O)cc1	n	n	32
COc1ccc(CCN2CCOc3nc4c(C)cccc4cc3C2)cc1OC	n	n	n
O=C(Nc1ncc2c(n1)CCCC2=O)c1ccco1	n	n	n
CCc1nc2ccccc2c(C(=O)OCc2ccc(Cl)cc2)c1C	n	n	n
CCOc1cc2[nH]c(=O)n(CC3CCC(C(=O)N4CCN(c5ccccn5)CC4)CC3)c(=O)c2cc1OCC (configuration not stated)	n	n	n
Cc1ccc(C)c(NC(=O)c2ccc(N3C(=O)C(C)CS3(=O)=O)cc2Cl)c1 (configuration not stated)	n	n	n
CCCn1c(=O)n(CC(=O)c2ccc(Cl)cc2)c2c(C(N)=O)nc(-c3ccco3)nc21	38.1	n	n
CCN(CC)CCCNc1ncnc2c1sc1nc(N3CCOCC3)c3c(c12)CCC3	n	n	n
CCC(C)N(CCNC(=O)CC1Oc2ccccc2NC1=O)C1CCCCC1 (configuration not stated)	n	n	n
Cc1nc2ccc(NC(=O)c3cccc(NS(=O)(=O)c4ccccc4)c3)cc2s1	n	n	n
SMILES	USP17 inh	USP28 inh	USP30 inh
COc1ccc(-c2c(NC(=O)c3cc(F)cc(F)c3)n[nH]c2C)cc1OC	x	n	n
Cc1ccc(S(=O)(=O)N2CCCCC2)cc1NC(=O)Cc1cccc(F)c1	n	60	n
Cn1c(=O)[nH]c2cc(-c3noc(C4CC(=O)N(c5ccccc5)C4)n3)ccc21 (configuration not stated)	32	n	n
COc1ccc(Cl)c(NC(=O)C2CC(=O)Nc3cc(-c4ccccc4)nn32)c1 (configuration not stated)	57	n	n
Cc1cc(NC(=O)Cn2c(=O)n(-c3ccc(CC(=O)NC4CCCC4)cc3)c(=O)c3ccccc32)n[nH]1	n	n	n
Cc1c(C(=O)NCc2cccc(F)c2)sc2ncnc(N3CCCC3)c12	n	n	n
Cc1ccc(NCc2cc(=O)n3cc(C)ccc3n2)c(C)c1	n	n	n
Cc1ccccc1S(=O)(=O)N1CCC(n2cnc3c(C)cccc3c2=O)CC1	n	n	n
Cc1ccc(-c2cc3c(=O)n(Cc4noc(CN5CCCCC5)n4)ccn3n2)cc1	n	n	n
Cc1ccc2c(c1)-c1c(c(C(=O)NCCCN3CCN(C)CC3)nn1C)CS2	n	n	n
O=C(CN1CCCCC1)N1CCC(c2cc(=O)n3c(n2)CCCCC3)C1 (configuration not stated)	n	x	x
CCCn1cnc2sc(C(=O)N3CCC[C@@]4(C)[C@@H]3CCCN4C(C)=O)c(C)c2c1=O	n	n	n
O=C(COc1cccc(F)c1)N1CCSc2ccccc21	n	n	n
COc1ccccc1C(=O)Nc1sc2c(c1-c1nc3ccccc3[nH]1)CCCC2	n	n	n
COc1ccccc1-c1noc(-c2nn(-c3ccc(C)cc3)ccc2=O)n1	n	n	n
COc1ccc(-n2ccc(=O)c(-c3nc(-c4ccccc4C)no3)n2)cc1	n	n	38
COc1ccccc1-c1nc(Cn2nnc(C(=O)Nc3cc(C)cc(C)c3)c2N)c(C)o1	66	n	35
O=C(c1cn2cc(Cl)ccc2n1)N1CCC(Cc2ccccc2)CC1	n	n	30.1

Screening data: PubChem, Buhrlage Lab, Dana-Farber Cancer Institute and Novartis Institutes for BioMedical Research (Cambridge, Mass)
